From PubChem BioAssay
EWS-Fli block: inhibitors of EWS/Fli oncoprotein transcriptional activity. A673 NR0B1-luciferase reporter, viability-normalised. inhibition, % at 12.6 µM. 0.67% of 350,000 active. AID 651661;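 active = mean inhibition of at least 50% after viability correction, with every replicate also passing that limit; inconclusive = mean reaches 50% but only one of two replicates passes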;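 note: firefly luciferase signal divided by Alamar Blue viability fluorescence both relative to DMSO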
KKLEB tox: counter-screen for CF NF-kB inhibitors: cytotoxicity. AID 602141. activity change (cytotoxicity), % at 5 µM. 0.36% of 360,000 active. KKLEB CF airway cells viability, ATPlite luminescence, overnight; active compounds read low; cells stimulated with P. aeruginosa culture filtrate;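 active = corrected activity change at or below -50% at 5 µM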
TROY NFkB inh: inhibitors of TROY-dependent NF-kB signaling. Q293 LMP1-TROYcd NF-kB luciferase reporter, 4 h. inhibition, % at 10 µM. 0.98% of 360,000 active. AID 1347056;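 active = compounds whose plate-normalised and pattern-corrected inhibition of the luciferase reporter signal at the single screening dose is 50% or more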
TWEAK-Fn14 inh: inhibitors of TWEAK-Fn14 interaction signaling; inhibition, % at 10 µM; TWEAK-stimulated Fn14 reporter cells, luciferase luminescence, 8 h; 2% of 360,000 active; in the data active = inhibition above about 50%
CF NFkB block: cystic fibrosis NF-kB activation inhibition; 0.86% of 360,000 active; AID 588850; inhibition, % at 5 µM; KKLEB NF-kB-GFP reporter, PAF-induced, GFP fluorescence overnight;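 active = at least 50% inhibition at 5 µM, scaled per plate between neutral and stimulator controls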;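 note: PAF is a Pseudomonas aeruginosa culture filtrate used as stimulus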
LGR2 inh: inhibitors of bursicon-induced Drosophila LGR2 receptor cAMP signaling; inhibition, % at 9.99 µM; 0.35% of 380,000 active; AID 720647; HEK293 LGR2, CRE-luciferase, bursicon-stimulated, 4 h;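 active = drop in luminescence signal, shown as inhibition above about 50% in the replicate tests, limit read from the data, passing the limit was not always enough; inconclusive = probably only some replicates passing the limit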;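 note: agonist challenge used bursicon conditioned medium at about half maximal strength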
A number is an active result; - = inactive; ? = inconclusive; . = no result given. Most compounds without a hit are left out; they make up all but 2.6% or so of the library.

SMILES | EWS-Fli block | KKLEB tox | TROY NFkB inh | TWEAK-Fn14 inh | CF NFkB block | LGR2 inh
CCOc1ccc(-n2c(O)c(C=Nc3ccc(N4CCOCC4)cc3)c(=O)[nH]c2=O)cc1 | . | - | . | 91 | - | .
COc1ccc(CCNC2CCCCC2)cc1 | - | - | - | - | - | -
CCCNC(=O)[C@@H]1[C@@H](CO)[C@@H]2Cn3c(cccc3=O)[C@@H]2N1C | - | . | . | . | . | -
Nc1ccccc1C(=O)OCCOc1ccccc1 | . | - | - | 67.0 | - | .
CCCCCN1C(=O)c2cc(OC)ccc2[C@@]2(C(=O)OCC)Cc3cc(Cl)ccc3[C@@H]12 | 57 | . | 52 | 77 | . | 67
O=c1[nH]c(O)c(N=Nc2ccc3c(c2)OCCO3)c(=O)[nH]1 | - | - | 87.6 | 90.7 | - | 67.2
O=C(O)[C@H]1[C@H](CO)[C@H]2Cn3c(ccc(-c4cccnc4)c3=O)[C@@H]1N2S(=O)(=O)c1ccccc1F | - | . | . | . | . | -
CCOc1ccc(-c2c(C)n(-c3ccc(OCC)cc3)c3[n+]2CCCCC3)cc1 | - | - | 57.4 | 87.3 | - | -
CN(C)c1ccc(-[n+]2c(-c3ccccc3)cc(-c3ccccc3)cc2-c2ccccc2)cc1 | 53 | - | - | 66 | - | -
COC(=O)[C@@H]1[C@@H](CO)[C@@H]2Cn3c(ccc(-c4ccccc4F)c3=O)[C@H]1N2CC1CCCC1 | - | . | . | . | . | -
COC(=O)[C@@H]1[C@@H](CO)[C@@H]2Cn3c(ccc(C4=CCCCC4)c3=O)[C@H]1N2Cc1cccnc1 | - | . | . | . | . | -
CC1=C(O)C(=O)C=C2C1=CC=C1C2(C)CCC2(C)C3CC(C)(C(=O)O)CCC3(C)CCC12C (stereo not drawn) | 64.7 | -74.8 | 89.4 | 106.1 | 78.1 | .
c1ccc(-c2cc(-c3ccccc3)[n+](-c3ccccc3)c(-c3ccccc3)c2)cc1 | 69 | - | 71 | 86 | - | 103
O=c1c2ccccc2nc(/C=C/c2ccccc2)n1-c1ccc(O)cc1 | - | - | - | - | - | -
C=C(C)[C@@]12OC3(c4ccccc4)O[C@@H]1C1[C@@H]4O[C@]4(CO)[C@@H](O)[C@]4(O)C(=O)C(C)=C[C@H]4[C@@]1(O3)[C@H](C)[C@H]2OC(=O)/C=C/C=C/c1ccccc1 (stereo partly drawn) | . | -53.0 | - | - | 54.4 | .
N#CC(C#N)=Cc1ccc(-c2ccccc2F)o1 | - | - | - | 70 | - | .
COC(=O)[C@]12OC[C@]34C([C@@H](O)[C@@H]1O)[C@]1(C)CC(=O)C(O)=C(C)[C@@H]1C[C@H]3OC(=O)[C@H](O)[C@@H]24 (stereo partly drawn) | - | - | 78.7 | 95.2 | - | 93.2
O=C(Cc1ccccc1)N1CCCCN2[C@H](CO)[C@H](c3ccc(C#Cc4ccccc4)cc3)[C@@H]2C1 | . | . | . | . | . | -
Cc1ccc(-c2cc(-c3ccc(C)cc3)[n+](-c3ccccc3)c(-c3ccc(C)cc3)c2)cc1 | . | - | 71 | 92 | - | .
COC(=O)[C@H]1[C@H](CO)[C@H]2Cn3c(ccc(-c4cccc(F)c4)c3=O)[C@@H]1N2Cc1cccnc1 | - | . | . | . | . | -
Cc1cccc(-n2c(/C=C/c3ccc([N+](=O)[O-])o3)nc3ccccc3c2=O)c1 | - | - | - | 94.6 | - | -
COc1ccc(C#Cc2ccc([C@@H]3[C@H](CO)N4CCCCN(C(=O)Cc5ccccc5)C[C@@H]34)cc2)cc1 | - | . | . | . | . | -
COCC#Cc1ccc([C@H]2[C@H](CO)N3CCCCN(C(=O)Cc4ccccn4)C[C@@H]23)cc1 | - | . | . | . | . | -
COc1cc2c(c(OC)c1OC)-c1ccc(O)c(=O)cc1[C@@H](NC(C)=O)CC2 | - | - | - | - | - | -
CCC(c1nnnn1C1CCCC1)N1CCC2(CC1)C(=O)NCN2c1ccccc1 (stereo not drawn) | - | - | - | - | - | -
SMILES | EWS-Fli block | KKLEB tox | TROY NFkB inh | TWEAK-Fn14 inh | CF NFkB block | LGR2 inh
CSCCC(c1nnnn1-c1ccc2c(c1)OCCO2)N1CCC(n2c(=O)[nH]c3ccccc32)CC1 (stereo not drawn) | - | -83.7 | - | - | 86.2 | -
O=c1c2ccccc2nc(/C=C/c2ccc([N+](=O)[O-])o2)n1-c1ccc(O)cc1 | 83.8 | - | - | 92.6 | - | 53.9
CC=Cc1ccc2n(c1=O)C[C@H]1[C@H](CO)[C@@H](C(=O)OC)[C@@H]2N1CC1CCCCC1 (mixture of isomers) | - | . | . | . | . | -
CCCCN1C(=O)/C(=C/C=C/c2ccco2)C(=O)NC1=S | - | - | - | - | - | -
CCC1C(c2cc(OC)c(OC)c(OC)c2)c2cc3c(cc2OC1N1CCCC1)OCO3 (stereo not drawn) | 55.9 | - | - | - | - | -
CN(C)C(=O)[C@H]1[C@H](CO)[C@H]2Cn3c(cccc3=O)[C@@H]1N2CC1CC1 | - | . | . | . | . | -
CCCC#Cc1ccc([C@H]2[C@H]3CN(C(=O)Cc4ccccn4)CCCCN3[C@H]2CO)cc1 | - | . | . | . | . | -
CC(=O)O[C@@]12CO[C@@H]1C[C@H](OC1OCC(O)C(O)C1O)[C@@]1(C)C(=O)[C@H](O)C3=C(C)[C@@H](OC(=O)[C@H](O)[C@@H](NC(=O)c4ccccc4)c4ccccc4)C[C@@](O)([C@@H](OC(=O)c4ccccc4)C12)C3(C)C (stereo partly drawn) | 55 | - | - | - | - | -
COc1ccc(-n2nnnc2C(c2cccc3ccccc23)N2CCC3(CC2)C(=O)NCN3c2ccccc2)cc1 (stereo not drawn) | - | - | - | 52.7 | - | -
CC(=O)NC(C)Cc1ccccc1 (stereo not drawn) | . | - | . | 81 | - | -
Cc1ccc(OP2(=O)Nc3cc(C)c(C)cc3S2)cc1 (stereo not drawn) | - | - | - | 64.7 | - | .
CCCN1CCC2(CC1)NC(CO)(CO)CO2 | . | - | . | 81.6 | - | .
COC(=O)[C@H]1[C@H](CO)[C@H]2Cn3c(ccc(C4=CCCCC4)c3=O)[C@@H]1N2Cc1ccccc1OC | - | . | . | . | . | -
CC(C)c1ccc(N2C(=O)NC(=O)/C(=C/C=C/c3ccco3)C2=O)cc1 | . | - | - | - | 84.0 | -
Cc1[nH]n(-c2ccccc2)c(=O)c1C(c1ccc([N+](=O)[O-])cc1)c1c(C)[nH]n(-c2ccccc2)c1=O | . | - | - | - | 54.6 | .
CN1[C@@H](CO)[C@@H]2c3ccccc3NC[C@@H]21 | - | . | . | . | . | -
CCOC(=O)[C@]12Cc3cc4ccccc4cc3[C@H]1N(Cc1ccccc1)C(=O)c1ccccc12 | - | . | - | 68 | . | -
COc1ccc2c(c1OC)C(=O)OC2C1c2cc3c(cc2CCN1C)OCO3 (stereo not drawn) | - | - | - | - | - | -
CC=Cc1ccc2n(c1=O)C[C@@H]1[C@@H](CO)[C@H](C(=O)OC)[C@H]2N1CC1CCCCC1 (mixture of isomers) | - | . | . | . | . | -
